The list is not random: actives were taken first. Their share in the collection is about 21%.
Shiga toxin inh: Shiga toxin inhibition; Vero cells, Shiga toxin protein synthesis inhibition reporter; inhibition, % at 38.7 µM; 290,000 compounds, 9.2% hits; in the data active means inhibition mostly above about 28%, no sharp cut-off; inactive means mostly below about 43%; further: 0% is about no effect
Pf growth 96h: P. falciparum growth inhibition at 96 hours; Potency, µM (top dose mostly 28.7 µM), for the others: at the highest dose activity change, negative = inhibition, hits mostly inhibitors; P. falciparum luciferase reporter growth, 96 h; 320,000 compounds, 6.9% hits; further: potency means the concentration at half of the fitted maximal effect; on the % scale 0 is the no-effect control and ±100 the full control effect
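P. falciparum expressing integrated firefly luciferase grown in erythrocytes (2% hematocrit, 0.05% parasitemia final) with compounds for 96 hours at 37 C, 5% CO2. Growth inhibition read as loss of luminescence after adding luciferase detection reagent.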
Cycloheximide cs: counter-screen for Shiga toxin inhibitors: cycloheximide protein synthesis inhibition; cell reporter, cycloheximide protein synthesis inhibition counterscreen; max response, %; 300,000 compounds, 12% hits; in the data active means max response mostly above about 13%, no sharp cut-off; inactive means mostly below about 14%; further: read at 38.3 µM for the half of the compounds with a filed dose; 0% is about no effect
Pf growth 48h: P. falciparum growth inhibition at 48 hours (one generation); P. falciparum luciferase growth in erythrocytes, 48 h; Potency, µM (series often up to 28.7 µM), for inactives: at the highest dose activity change, negative = inhibition, hits mostly inhibitors; 310,000 compounds, 5.9% hits; AID 504832; further: potency means the concentration at half of the fitted maximal effect; on the % scale 0 is the no-effect control and ±100 the full control effect
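Luciferase-expressing parasites in RBCs, 2% Hct / 0.1% parasitemia final; RPMI 1640 + 0.5% Albumax; 37 C, 5% CO2, one generation; luminescence read-out, lower signal = inhibition.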
Active calls of the source: *; ! = not active in a repeat; [ ] = remark or other dose. Unless noted, the call rests on the fitted dose curve; in most records, active means well fitted inhibition curve with a large enough effect; inconclusive means small, poorly fitted or top-dose-only effect, or another doubt; inactive means no such curve, though single readings can be large or run the other way.

What do the screens show for `Cc1ccc(C)c(OCCC(=O)OCC(=O)Nc2cccc(S(=O)(=O)N3CCCC3)c2)c1`?
Pf growth 96h: 2.7%; Pf growth 48h: -1.2%

Results for COc1cc2c(cc1OC)[C@@H]1O[C@](c3ccsc3)(C2)Oc2cc(C)n(-c3ccccc3)c(=O)c21 ?
Shiga toxin inh: inactive; Pf growth 96h: 1.51µM*; Cycloheximide cs: -1.4; Pf growth 48h: 2.2%[5.75 µM]

What do the screens show for `COC(=O)Cc1c(OC)ccn(CCc2c[nH]c3ccccc23)c1=O`?
Shiga toxin inh: 103.0*; Pf growth 96h: 459.7%; Cycloheximide cs: 34.3*; Pf growth 48h: 194.5%

How did Cc1ccccc1NC1=NC(=S)N(c2ccccc2)C12CCCCC2 do in these assays?
Shiga toxin inh: 1.7; Pf growth 96h: 10.4µM*; Cycloheximide cs: -3.9; Pf growth 48h: inconclusive

Results for CC(NC(=O)CN(c1ccc(Cl)cc1)S(C)(=O)=O)c1ccccc1 (stereo not drawn) ?
Shiga toxin inh: 16.6; Pf growth 96h: inconclusive; Cycloheximide cs: -2.5; Pf growth 48h: 0.0%

Results for CC(C(=O)Nc1ccccc1)N(c1cccc(Cl)c1)S(C)(=O)=O (stereo not drawn) ?
Shiga toxin inh: 16.7; Pf growth 96h: 0.0%; Cycloheximide cs: -4.0; Pf growth 48h: 6.4%[5.75 µM]

What do the screens show for `CC(C)C[C@H](NC(=O)c1[nH]cnc1C(=O)N[C@@H](C)C(=O)OC(C)(C)C)C(=O)OC(C)(C)C`?
Shiga toxin inh: -2.4; Pf growth 96h: 9.28µM*; Cycloheximide cs: -2.6; Pf growth 48h: 7.38µM*

What do the screens show for `COc1ccc(C2=NOC(C(=O)Nc3ccc4c(c3)OCCO4)C2)cc1OC` (stereo not drawn)?
Shiga toxin inh: 18.2; Pf growth 96h: inconclusive; Cycloheximide cs: 11.2; Pf growth 48h: inconclusive

What do the screens show for `O=S(=O)(NCCc1ccccc1)c1ccc(Cl)nc1`?
Shiga toxin inh: -4.6; Pf growth 96h: 25.4%; Cycloheximide cs: -2.8; Pf growth 48h: 3.8%

Results for O=C(N/N=C/c1cc2c(cc1Br)OCO2)c1c[nH]c2ccccc12 ?
Shiga toxin inh: 65.6; Pf growth 96h: 29.1%; Cycloheximide cs: 13.2; Pf growth 48h: inconclusive

What do the screens show for `COc1ccccc1CN(C)CC(=O)NC1CCCc2ccccc21` (stereo not drawn)?
Shiga toxin inh: -12.8; Pf growth 96h: 0.0%; Cycloheximide cs: -9.3; Pf growth 48h: inconclusive

What do the screens show for `C(=C1/CCCC2=C1Nc1ncnn1C2c1ccccc1)/c1ccccc1` (stereo not drawn)?
Shiga toxin inh: -14.7; Pf growth 96h: -9.2%; Cycloheximide cs: -3.3; Pf growth 48h: 11.7µM*

How did Cc1ccccc1-c1nc(CS(=O)(=O)CC(=O)NCCCN2CCN(C)CC2)c(C)o1 do in these assays?
Shiga toxin inh: -3.2; Pf growth 96h: inconclusive; Cycloheximide cs: -4.7; Pf growth 48h: 16.0%

What do the screens show for `CCC(C)(C)n1nnnc1C(c1ccccc1F)N1CCN(C(=O)c2ccco2)CC1` (stereo not drawn)?
Shiga toxin inh: -2.9; Pf growth 96h: 20.7%; Cycloheximide cs: -4.6; Pf growth 48h: -23.9%

Results for Cn1c(-c2ccc(F)cc2)cnc1NCc1ccccc1 ?
Shiga toxin inh: 54.7; Pf growth 96h: inconclusive; Cycloheximide cs: 19.7*; Pf growth 48h: 20.3%

What do the screens show for `Cc1ccccc1C(=O)N1CCc2cc(-c3csc(NC(=O)CN4CCCC4)n3)ccc21`?
Shiga toxin inh: 33.6; Pf growth 96h: -4.7%; Cycloheximide cs: 17.0; Pf growth 48h: 4.15µM*

How did CCCCCN(C(=O)CCC(=O)OCC(=O)Nc1cccc(CC)c1)c1c(N)n(CCCC)c(=O)[nH]c1=O do in these assays?
Pf growth 96h: 24.4%; Pf growth 48h: -21.9%

What do the screens show for `Clc1ccc(Cl)c(OCc2cc(-c3ccccc3Cl)on2)c1`?
Shiga toxin inh: 10.6; Pf growth 96h: 101.5%; Cycloheximide cs: 4.7; Pf growth 48h: inconclusive

What do the screens show for `COC(=O)C1=C(C)NC(C)=C(C(=O)OCC2CCCO2)C1c1cccc(Br)c1` (stereo not drawn)?
Shiga toxin inh: -31.0; Pf growth 96h: inconclusive; Cycloheximide cs: 2.8; Pf growth 48h: 9.28µM*

Results for O=C(CN1C(=O)S/C(=C\C=C\c2ccccc2)C1=O)Nc1ccccc1C(=O)O ?
Shiga toxin inh: -6.2; Pf growth 96h: 9.7%; Cycloheximide cs: -2.3; Pf growth 48h: -2.7%

How did CCOC(=O)c1c(NCc2ccc3c(c2)OCO3)c2ccccc2[nH]c1=O do in these assays?
Shiga toxin inh: 10.2; Pf growth 96h: 24.2%; Cycloheximide cs: 19.2*; Pf growth 48h: -16.6%

Results for COc1cccc(N2CCN(C(=O)c3oc4ccccc4c3NC(=O)Cc3ccc(OC)c(OC)c3)CC2)c1 ?
Shiga toxin inh: -2.4; Pf growth 96h: -14.4%; Cycloheximide cs: -9.4; Pf growth 48h: inconclusive

How did Cc1cccc(N2CCN(C(=O)c3cccs3)CC2)c1C do in these assays?
Shiga toxin inh: -9.0; Pf growth 96h: 10.4µM*; Cycloheximide cs: -3.3; Pf growth 48h: -4.3%

What do the screens show for `Cc1c(F)cccc1NS(=O)(=O)c1ccc2c(c1)NC(=O)CO2`?
Shiga toxin inh: -11.1; Pf growth 96h: 476.1%; Cycloheximide cs: -6.8; Pf growth 48h: inconclusive

Results for CN1CCC(=O)N(CCSc2ccc(Br)cc2)CC1 ?
Shiga toxin inh: 49.7*!; Pf growth 96h: 32.2%; Cycloheximide cs: 20.8*!; Pf growth 48h: 0.0%

Results for c1ccc(C(CN2CCOCC2)c2ccccc2)cc1 ?
Shiga toxin inh: -11.4; Pf growth 96h: 8.28µM*; Cycloheximide cs: 1.8; Pf growth 48h: 0.0%

What do the screens show for `Cn1ccnc1C(=O)c1ccc(S(=O)(=O)N2CCCC2)cc1`?
Shiga toxin inh: 28.2; Pf growth 96h: -0.5%; Cycloheximide cs: 13.8*; Pf growth 48h: 33.4%

How did Cc1cc(C)n(C(=O)/C=C/c2cccs2)n1 do in these assays?
Shiga toxin inh: 64.4*; Pf growth 96h: 9.8%; Cycloheximide cs: 28.6*; Pf growth 48h: 25.2%

Results for CC(C)Nc1nc2c(c(=O)n(C)c(=O)n2C)n1C ?
Shiga toxin inh: 2.1; Pf growth 96h: -3.3%; Cycloheximide cs: -2.6; Pf growth 48h: 20.5%

What do the screens show for `CCN(CC)C(=O)Cn1cc(S(=O)(=O)CC(=O)Nc2ccc(C(N)=O)cc2)c2ccccc21`?
Shiga toxin inh: -11.8; Pf growth 96h: inconclusive; Cycloheximide cs: -1.1; Pf growth 48h: -6.6%

How did C=CCn1c(O)c(C(C)=Nc2cccc(C(=O)O)c2)c(=O)[nH]c1=O do in these assays?
Shiga toxin inh: 61.9*; Pf growth 96h: 26.5%; Cycloheximide cs: 29.4*; Pf growth 48h: 11.7%

Results for COc1cc(C(=O)Nc2c(C(=O)O)[nH]c3ccc(Br)cc23)cc(OC)c1OC ?
Shiga toxin inh: -4.8; Pf growth 96h: 31.3%; Cycloheximide cs: 4.5; Pf growth 48h: inconclusive

How did Cc1ccc(Nc2nc(NCCO)c3ccccc3n2)cc1C do in these assays?
Pf growth 96h: inconclusive; Cycloheximide cs: 10.0; Pf growth 48h: 0.465µM*

How did O=C(O)CCN1C(=O)c2ccc(NC(=O)CCc3ccccc3)cc2C1=O do in these assays?
Shiga toxin inh: 2.4; Pf growth 96h: 11.7µM*; Cycloheximide cs: -1.9; Pf growth 48h: -1.5%

Results for CN(C)S(=O)(=O)c1ccc(C(=O)NCc2nnc(SCC(=O)c3ccccc3)o2)cc1 ?
Shiga toxin inh: 8.7; Pf growth 96h: -4.1%; Cycloheximide cs: -1.7; Pf growth 48h: inconclusive

What do the screens show for `O=C(CSc1ccccn1)Nc1ccc(Cl)cn1`?
Shiga toxin inh: 44.1; Pf growth 96h: -0.9%; Cycloheximide cs: 22.6*; Pf growth 48h: -29.6%

What do the screens show for `O=C(N1CCOCC1)n1cnc2ccccc21`?
Shiga toxin inh: 10.3; Pf growth 96h: 12.8%; Cycloheximide cs: -0.8; Pf growth 48h: -6.1%

Results for CC1=C(C(=O)OCC2CCCO2)C(c2cccc(O)c2)NC(=O)N1 (stereo not drawn) ?
Shiga toxin inh: -1.4; Pf growth 96h: 33.8%; Cycloheximide cs: 1.3; Pf growth 48h: 13.9%
